# Experimental data reported in PubChem BioAssay AID686978 (National Center for Advancing Translational Sciences (NCATS), 2013).
# Hit rate of the full screen: of about 420,000 compounds, about 64,000 (15%) were called active. About 27% were inconclusive and are not listed. Calls come from the whole dose curve; as a rule, active = well fitted inhibition curve with a large enough effect; inconclusive = small, poorly fitted or top-dose-only effect; inactive = flat fitted curve, though single readings scatter. These entries were drawn from the full list. Where a call stands in place of a potency, no number is given.
# Assay: qHTS for Inhibitors of human tyrosyl-DNA phosphodiesterase 1 (TDP1): qHTS in cells in absence of CPT; note: nearly all actives have a fitted effect of over 55% in size
# Settings: DT40 Tdp1-/- hTDP1 cells, no CPT, ATP luminescence, 48 h; activity change, negative = growth inhibition: at 46.2 µM (top of the series)
# From the text: Human tyrosyl-DNA phosphodiesterase 1 (TDP1) is a novel repair gene, and we propose to use it as a new target for anticancer drug development. TDP1 is not an essential protein, but under treatment with topoisomerase I poison (camptothecin: CPT), TDP1 works as a critical factor for cell survival. To directly identify novel TDP1 inhibitors active in a cellular environment, we have knocked-out the Tdp1 gene in chicken DT40 cells (Tdp1-/-) and generated a complemented counterpart cells that contains a stable transfection of the human TDP1 gene (Tdp1-/-;hTDP1 cells). For the primary screen, Tdp1-/-;hTDP1 cells will be exposed to small molecules in the presence or absence of CPT, and their growth kinetics will be evaluated after 48 hours by measuring ATP activity. […] The hit compounds will then be evaluated in the presence or absence of CPT using Tdp1-/- cells. […] In tertiary assays, biochemical gel-based assays will be used to assess whether the hit compounds specifically target TDP1.
# To this end, we have screened this cell line against the MLSMR in two primary screens. In one screen we add CPT and in the other we screen in the absence of CPT; this AID represents the screen where CPT was absent.
# NIH Chemical Genomics Center [NCGC]
# NIH Molecular Libraries Probe Centers Network [MLPCN]
# Assay Submitter (PI): Yves Pommier, NCI
# DT40-hTDP1 cells without 20 nM Camptothecin (add 20 microL of DMSO in 1 L of cell culture medium) were dispensed at 400 cells/5microL/well in tissue culture treated 1536-well white wall/solid bottom assay plates (Greiner Bio-One North America, NC, U.S.A.) using a Multidrop Combi 8 channel dispenser (Thermo Fisher, Waltham, MA, USA). 23 nL compounds and controls were transferred using the pin tool (Kalypsys, San Diego, CA, USA) to the assay plates. The assay plates were then incubated at 37 masculineC for a minimum 48 hr. Three microL of Cell Titer Glo solution was added to the plates and incubated at RT in dark for 30 min. Luminescence was read using ViewLux (Perkin Elmer) with 1 sec exposure slow speed, high gain and 2x binning.
# Potency is the fitted concentration of half-maximal effect.
row,SMILES,Potency
1,Cc1cc(C)nc(NS(=O)(=O)c2ccc(N3C(=O)C4CCCCC4C3=O)cc2)n1 (stereo unspecified),inactive
2,Cn1cc(Cl)c(C(=O)NNC(=S)Nc2cccc(Cl)c2)n1,inactive
3,CCC1(C2CCN(Cc3cccnc3)CC2)NC(=O)N(CC2COc3ccccc3O2)C1=O (stereo unspecified),inactive
4,CCN(C(=O)Nc1cccc2ccccc12)c1ccccc1,20.6 µM (active)
5,COCCN1C(=O)N[C@@H](CCc2ccccc2)[C@H](C(C)=O)[C@H]1C,inactive
6,COc1ccccc1C(=O)NNC(=O)CCN1C(=O)/C(=C\c2ccccc2)SC1=S,inactive
7,CC(C)(C)CN1CCNC(=O)C1CC(=O)NC1Cc2ccccc2C1 (stereo unspecified),inactive
8,COCCn1c(=O)c(-c2ccccc2)nc2cnc(N3CCOCC3)nc21,inactive
9,CC(=O)Nc1ccc(S(=O)(=O)N(CCc2ccccc2)CC(=O)N/N=C/c2ccc(C(=O)O)cc2)cc1,inactive
10,O=C(NCCc1ccc(Cl)cc1)c1cccc(N2CCCC2=O)c1,inactive
11,COc1ccc2[nH]cc(CCNc3ncnc4ccc(-c5ccc(C(=O)N(C)C)cc5)cc34)c2c1,9.2 µM (active)
12,CC1CCN(c2ccc(S(=O)(=O)Nc3cc(C(=O)O)cc(C(=O)O)c3)cc2[N+](=O)[O-])CC1,inactive
13,Cc1ccc(-n2c(C)nnc2SCC(=O)NC2CC2)cc1,inactive
14,Cc1ccc(NC(=S)N/N=C2/CCCc3c(C)cc(C)cc32)cc1,inactive
15,Cc1c(Cl)cccc1NC(=O)NCCCN1CCCC1=O,inactive
16,Cc1cc(C)cc(NS(=O)(=O)Cc2ccccc2)c1,inactive
17,COc1ccc(C(=O)Nc2nonc2-c2ccc(OC)c(OC)c2)cc1Cl,23.1 µM (active)
18,CCN(CC)c1nc(C#N)nc(OC)n1,inactive
19,CC(C)CC(NS(=O)(=O)c1ccc2c(c1)oc(=O)n2C)C(=O)NCc1ccccc1Cl (stereo unspecified),inactive
20,CC(=O)Nc1ccc(S(=O)(=O)Nc2ccc(N3CCOCC3)c(F)c2)cc1,inactive
21,O=C(Nc1c2c(nn1-c1cccc(Cl)c1)CS(=O)(=O)C2)c1cccs1,inactive
22,CC1(C)CC(=O)C=C(N2CCCC2)C1,inactive

row,SMILES,Potency
1,COc1ccc(C)cc1N(C)C(=O)c1c(C)oc2ncnc(N3CCOCC3)c12,inactive
2,COc1ccc(-n2ncc3c2CC(C)(C)CC3NC(=O)CCc2c(C)noc2C)cc1 (stereo unspecified),inactive
3,Cc1ccc(NCc2n[nH]c(=S)n2-c2ccccc2)cc1Cl,inactive
4,O=S1(=O)CC(NCc2ccccc2)C(Nc2ccc(Cl)cc2)C1 (stereo unspecified),inactive
5,Cc1cc2nn(-c3ccc(Cl)cc3)nc2cc1NC(=O)C(C)C,inactive
6,Fc1c(F)c(C(F)(F)F)c(F)c(F)c1N1CCN(c2ccc3nnc(C(F)(F)F)n3n2)CC1,23.1 µM (active)
7,CC1(C)CN(c2ccc(-c3ccnc4ncnn34)cc2)C1=O,inactive
8,Cc1ccc(NC(=S)N2CCN(c3ncccn3)CC2)cc1C,inactive
9,CC(=O)Nc1ccc(S(=O)(=O)Oc2ccc(Br)cc2C(=S)N2CCOCC2)cc1,inactive
10,S=c1[nH]nc(-c2ccncc2)n1/N=C/c1ccccc1Cl,inactive
11,COc1ccccc1-c1ccc(C(=O)N(C)C(C)c2ccon2)c(N2CCN(c3ccccc3F)CC2)n1 (stereo unspecified),inactive
12,CCOC(=O)c1sc(NC(=O)CSc2nc(O)c(Cc3ccccc3)c(=O)[nH]2)nc1C,inactive
13,Cc1ccc(-c2nnc(Nc3cccc(Br)c3)c3ccccc23)cc1S(=O)(=O)NCC1CCCO1 (stereo unspecified),11.6 µM (active)
14,COc1ccc(C(=O)N2CCCC(C(=O)c3ccccc3OC)C2)cc1OC (stereo unspecified),inactive
15,COCCNc1ccnc(-c2cccc(NS(C)(=O)=O)c2)n1,inactive
16,CC(C)(C)NC(=O)C(CCc1ccccc1)n1c(=O)c(-c2ccccc2)nc2ccccc21 (stereo unspecified),2.91 µM (active)
17,COc1ccc(NC(=O)c2oc3ccc(S(=O)(=O)N4CCOCC4)cc3c2C)cc1,10.3 µM (active)
18,COc1cc(Br)cc(/C=N/c2ncn[nH]2)c1O,inactive
19,O=C(O)C1CCCCC1C(=O)Nc1ccc(Cl)cc1 (stereo unspecified),inactive
20,Nc1nonc1-n1nnc(C(=O)N/N=C\c2ccncc2)c1CN1CCCCC1,inactive
21,Cc1ccc(Cl)cc1NC(=O)C1CCN(S(C)(=O)=O)CC1,inactive
22,CC(C)(C)NC(=O)CSC(=Nc1ccccc1F)NC#N,16.4 µM (active)

row,SMILES,Potency
1,O=C(NCc1ccncc1)c1cccc(NS(=O)(=O)c2ccc(F)c(F)c2)c1,inactive
2,O=C(Cn1cnc2cc([N+](=O)[O-])ccc2c1=O)NC(=O)NCc1ccccc1,inactive
3,O=C(CNC(=O)c1ccccc1Br)NCCSc1ccc(Br)cc1,18.4 µM (active)
4,CN1CCn2cnc(C(=O)NCC(=O)OC(C)(C)C)c2C1=O,inactive
5,CC(CCc1ccc(O)cc1)NCc1ccc(Cl)cc1Cl (stereo unspecified),18.4 µM (active)
6,O=C(COc1ccccc1)Nc1nonc1NC(=O)COc1ccccc1,inactive
7,CC(C)(C)NC(=O)COc1ccc(CNc2ccc3[nH]c(=O)[nH]c3c2)cc1,inactive
8,C=CCOc1ccc(/C=C2\SC(=S)N(CCC(=O)O)C2=O)cc1,inactive
9,CN(C)CCCNC(=O)c1ccc2[nH]c3ccccc3c2c1,inactive
10,CCOc1ccc(-n2cnc3c(=O)[nH]c(N)nc32)cc1,inactive
11,COc1ccc(-c2noc(COc3ccc(Cl)c(C)c3)n2)cc1,inactive
12,O=C(Nc1ccc2c(c1)[C@@H]1C[C@@H](CC(=O)N3CCCCC3)O[C@@H](CO)[C@@H]1O2)NC1CCCCC1,inactive
13,COCc1c(N)c(C)nc(Cl)c1C#N,inactive
14,Cc1ccc(CCNC(=O)c2nnc(Cc3cccc(F)c3)o2)cc1,inactive
15,CCOC(=O)c1cc2c(ccn2C)n1CC(=O)N1CCC(C)CC1,inactive
16,C=CCC[C@H](Cc1ccc(F)cc1)C(=O)OC[C@@H](Cc1c[nH]c2ccccc12)NC(=O)[C@H](CC=C)CC(=O)N[C@H](CO)Cc1ccccc1,20.6 µM (active)
17,CCN1C(=NCc2ccc(OC)cc2)N[C@@H](CCc2ccccc2)[C@H](C(=O)NCc2ccc(OC)cc2)[C@H]1C,9.2 µM (active)
18,COc1ccc(Cc2nnc(SCC(=O)Nc3ccc(C)c(C)c3)o2)cc1OC,inactive
19,COc1ccc(C(=O)NNc2cc(C)nc(NNC(=O)c3ccc(OC)cc3)n2)cc1,inactive
20,O=C1CCC/C=C\C[C@@H](CC(=O)N(CCO)Cc2ccccc2)C(=O)NCCO1,inactive
21,CC1(C(=O)NS(=O)(=O)c2ccc(Cl)cc2)CCN1C(=O)CC1CCCC1 (stereo unspecified),inactive
22,COc1ccc2c(C(=O)c3ccc(C)cc3)n(CCC(N)=O)[n+]([O-])c2c1,inactive

row,SMILES,Potency
1,Cc1ccc(NC(=O)Nc2sc3nc4n(c(=O)c3c2C)CCC(C)CC4)c(Cl)c1 (stereo unspecified),11.6 µM (active)
2,CCC(C)NC(=O)C1c2ccccc2C(=O)N1Cc1ccccc1 (stereo unspecified),inactive
3,Nn1cnnc1N/N=C/c1cc([N+](=O)[O-])c(Cl)cc1Cl,inactive
4,COC(=O)C1[C@H]2SC(C)(C)C(C(=O)OC)N2C(=O)N1Cc1nc2ccccc2s1 (stereo partly specified),inactive
5,S=C(NCc1ccc2c(c1)OCO2)NCc1ccco1,inactive
6,COc1ccc(NC(=O)CCS(=O)(=O)c2cc3c(cc2Cl)NC(=O)CO3)cc1OC,inactive
7,COc1cc(=O)n2c(c1C(=O)N(C)Cc1nonc1C)CCN(C(=O)c1ccc(C)cc1C)CC2,inactive
8,O=C(NCc1ccc2c(c1)OCO2)c1ccc(Cl)s1,inactive
9,CCCN(C(=O)CSc1nnnn1C)c1c(N)n(Cc2ccccc2)c(=O)[nH]c1=O,inactive
10,Cc1oc(-c2ccccc2F)nc1CS(=O)CC(=O)NCCN1CCCCC1C (stereo unspecified),inactive
11,O=C(Nc1ccc(OC(F)(F)F)cc1)c1cc2c(=O)n3ccccc3nc2s1,inactive
12,CC1(c2ccccc2)NC(=O)N(CC(=O)N2CC(=O)Nc3ccccc32)C1=O (stereo unspecified),inactive
13,CSc1ccccc1C(=O)NCc1ccccc1,inactive
14,COc1ccccc1N1CC(C(=O)NCCN2C(=O)S/C(=C\c3cccnc3)C2=O)CC1=O (stereo unspecified),inactive
15,O=C(CN1CCN(C2CCCCC2)CC1)Nc1ccccc1N1CCCCC1,22.4 µM (active)
16,COc1ccc(NC(C)=O)cc1NC(=O)CN1CCN(c2ccccn2)CC1,inactive
17,COC(=O)c1ccccc1NC(=O)CN(Cc1ccc(Cl)cc1)S(C)(=O)=O,inactive
18,COc1ccc(CNC(=O)c2cc3c(=O)n4ccccc4nc3n(CC3CCCO3)c2=N)cc1 (stereo unspecified),inactive
19,O=C(/C=C/c1ccccc1Cl)Nc1ccc(S(=O)(=O)Nc2ncccn2)cc1,inactive
20,COc1ccc(-c2cc(C(F)(F)F)nc(NCc3cccnc3)n2)cc1,inactive
21,O=C(Nn1cnnc1)c1cc(Cl)ccc1Cl,inactive
22,COc1ccc2oc(=O)c(C(=O)NCc3ccccn3)cc2c1,inactive

row,SMILES,Potency
1,CCC(CC)NC(=O)CSc1nnc(-c2c[nH]c3ccccc23)o1,inactive
2,C[C@H]1CN([C@@H](C)CO)C(=O)c2cc(-c3cccc(F)c3)cnc2O[C@@H]1CN(C)S(C)(=O)=O,inactive
3,O=C(CSCc1ccc(Cl)cc1)N1CCCCC1,16.4 µM (active)
4,CCOc1ccc(S(=O)(=O)N2CCCCC2)cc1NC(=O)CN1CCCC1c1cccs1 (stereo unspecified),2.06 µM (active)
5,CC(/C=C/c1ccccc1)=N\NC(=O)C1CC1(C)c1ccccc1 (stereo unspecified),18.4 µM (active)
6,CN(c1ccc(OCC(=O)NC2=NCCS2)cc1)S(=O)(=O)c1ccc(F)cc1,inactive
7,CN(C)c1nc(N)nc(Cn2nnc(-c3ccc(C(F)(F)F)cc3)n2)n1,inactive
8,CN1CCC(=NNC(=O)c2ccc(N(Cc3ccc(Cl)cc3)S(C)(=O)=O)cc2)CC1,inactive
9,O=c1[nH]n2c(=O)c3c([nH]c2c1N=Nc1ccccc1)CCC3,inactive
10,O=C(CC1SC(N2CCCC2)=NC1=O)Nc1ccc(C(=O)NCCc2ccc(F)cc2)cc1 (stereo unspecified),inactive
11,CCOC(=O)c1c(NC(=O)CN2C(=O)NC3(CCC(C)CC3)C2=O)sc(C)c1CC (stereo unspecified),inactive
12,CC(=O)c1c(C)n([O-])c2ccccc2[n+]1=O,inactive
13,COc1ccc(-c2cc(=O)oc3cc(OCC(=O)N[C@@H](Cc4c[nH]c5ccccc45)C(=O)O)ccc23)cc1,inactive
14,C#CCCOC(=O)N1C2=NC(C(=O)OC)=C(C(=O)OC)[C@@H]3N(C)c4ccc(OC)cc4[C@]23C[C@H]1C(=O)OC,inactive
15,O=C(O)c1ccc(NC(=O)c2cn(-c3ccccc3)nc2-c2ccc(Cl)cc2)cc1,16.4 µM (active)
16,COC(=O)Nc1ccc(S(=O)(=O)N(C)CC(F)(F)C(F)F)cc1,inactive
17,Cc1cccc(NC(=O)COC(=O)c2ccccc2OCc2cccc(Br)c2)c1,22.4 µM (active)
18,O=C(Nc1cccnc1Cl)c1cc(-c2cccc(Cl)c2)on1,inactive
